Test results taken from PubChem BioAssay AID1159580 (chemical genetic matrix, 2015).
The whole screen tested about 5,500 compounds, of which about 2,000 (36%) were called active. Not shown: some 18% with an inconclusive outcome. Rule as the data show it: active = normalized growth mostly below about 0.91 (no sharp cut-off); inconclusive = no clear call, values can overlap the other calls; inactive = mostly above about 0.92. The list shows a part of the results.

Assay: chemical genetic growth profiling, strain panel (AID 1159580);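 also: tested at 20 µM; growth read once vehicle control cultures reached saturation at 30 °C; 1 = growth at the plate median or of vehicle wells; lower values mean less growth of the strain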
Details: growth OD

Measured: normalized growth

C[n+]1c2cc(N)ccc2cc2ccc(N)cc21
inactive: S. cerevisiae deletion strains, locus YKL009W, strain mrt4, active compounds read low 0.933 | S. cerevisiae deletion strains, locus YKL068W, active compounds read low 0.956 | S. cerevisiae deletion strains, locus YKL085W, strain MDH1 (second series), active compounds read low 0.963 | S. cerevisiae deletion strains, locus YKL085W, strain MDH1, active compounds read low 0.963 | S. cerevisiae deletion strains, locus YLR039C, strain RIC1, active compounds read low 0.906 | S. cerevisiae deletion strains, locus YLR113W, strain HOG1, active compounds read low 0.862 | S. cerevisiae deletion strains, locus YLR262C, strain YPT6, active compounds read low 0.902 | S. cerevisiae deletion strains, locus YLR342W, strain FKS1 (second series), active compounds read low 0.802 | S. cerevisiae deletion strains, locus YMR231W, strain pep5, active compounds read low 0.945 | S. cerevisiae deletion strains, locus YMR307W, strain GAS1, active compounds read low 0.874 | S. cerevisiae deletion strains, locus YNL183C, strain NPR1, active compounds read low 0.87 | S. cerevisiae deletion strains, locus YOL012C, strain htz1 0.393 | S. cerevisiae deletion strains, locus YOR316C, strain cot1, active compounds read low 0.926 | S. cerevisiae deletion strains, locus YPL256C, strain CLN2, active compounds read low 0.903 | S. cerevisiae deletion strains, locus YPR141C, strain kar3, active compounds read low 0.93
active: S. cerevisiae deletion strains, locus YKL160W, strain elf1, active compounds read low 0.586 | S. cerevisiae deletion strains, locus YKL190W, strain CNB1, active compounds read low 0.85 | S. cerevisiae deletion strains, locus YKR001C, strain vps1, active compounds read low 0.844 | S. cerevisiae deletion strains, locus YKR026C, strain gcn3, active compounds read low 0.696 | S. cerevisiae deletion strains, locus YKR091W, strain srl3, active compounds read low 0.784 | S. cerevisiae deletion strains, locus YLL001W, strain dnm1, active compounds read low 0.456 | S. cerevisiae deletion strains, locus YLL026W, active compounds read low 0.471 | S. cerevisiae deletion strains, locus YLL041C, strain sdh2, active compounds read low 0.652 | S. cerevisiae deletion strains, locus YLR027C, strain aat2, active compounds read low 0.446 | S. cerevisiae deletion strains, locus YLR058C, strain SHM2, active compounds read low 0.743 | S. cerevisiae deletion strains, locus YLR102C, strain apc9, active compounds read low 0.924 | S. cerevisiae deletion strains, locus YLR221C, strain rsa3, active compounds read low 0.468 | S. cerevisiae deletion strains, locus YLR258W, strain gsy2, active compounds read low 0.524 | S. cerevisiae deletion strains, locus YLR262C, strain YPT6 (second series), active compounds read low 0.718 | S. cerevisiae deletion strains, locus YLR268W, strain sec22, active compounds read low 0.776 | S. cerevisiae deletion strains, locus YLR320W, strain mms22, active compounds read low 0.191 | S. cerevisiae deletion strains, locus YLR330W, strain CHS5, active compounds read low 0.863 | S. cerevisiae deletion strains, locus YLR342W, strain FKS1, active compounds read low 0.752 | S. cerevisiae deletion strains, locus YLR357W, strain rsc2, active compounds read low 0.669 | S. cerevisiae deletion strains, locus YLR370C, strain arc18, active compounds read low 0.506 | S. cerevisiae deletion strains, locus YLR371W, strain rom2, active compounds read low 0.908 | S. cerevisiae deletion strains, locus YLR384C, strain iki3, active compounds read low 0.682 | S. cerevisiae deletion strains, locus YLR418C, strain cdc73, active compounds read low 0.727 | S. cerevisiae deletion strains, locus YML016C, strain PPZ1, active compounds read low 0.806 | S. cerevisiae deletion strains, locus YML032C, strain rad52, active compounds read low 0.195 | S. cerevisiae deletion strains, locus YML120C, strain ndi1, active compounds read low 0.409 | S. cerevisiae deletion strains, locus YML124C, strain tub3, active compounds read low 0.928 | S. cerevisiae deletion strains, locus YMR058W, strain fet3, active compounds read low 0.531 | S. cerevisiae deletion strains, locus YMR078C, strain ctf18, active compounds read low 0.783 | S. cerevisiae deletion strains, locus YMR125W, strain sto1, active compounds read low 0.703 | S. cerevisiae deletion strains, locus YMR129W, active compounds read low 0.648 | S. cerevisiae deletion strains, locus YMR205C, strain PFK2, active compounds read low 0.439 | S. cerevisiae deletion strains, locus YMR223W, strain ubp8, active compounds read low 0.717 | S. cerevisiae deletion strains, locus YMR263W, strain SAP30, active compounds read low 0.626 | S. cerevisiae deletion strains, locus YNL067W, strain RPL9B, active compounds read low 0.698 | S. cerevisiae deletion strains, locus YNL071W, strain lat1, active compounds read low 0.28 | S. cerevisiae deletion strains, locus YNL128W, strain TEP1, active compounds read low 0.613 | S. cerevisiae deletion strains, locus YNL153C, strain GIM3, active compounds read low 0.744 | S. cerevisiae deletion strains, locus YNL209W, strain ssb2, active compounds read low 0.554 | S. cerevisiae deletion strains, locus YNL233W, strain BNI4, active compounds read low 0.725 | S. cerevisiae deletion strains, locus YNL248C, strain rpa49, active compounds read low 0.167 | S. cerevisiae deletion strains, locus YNL250W, strain rad50, active compounds read low 0.817 | S. cerevisiae deletion strains, locus YNL271C, strain bni1, active compounds read low 0.911 | S. cerevisiae deletion strains, locus YNL298W, strain CLA4, active compounds read low 0.896 | S. cerevisiae deletion strains, locus YNL307C, strain MCK1, active compounds read low 0.66 | S. cerevisiae deletion strains, locus YNL322C, strain KRE1 (second series), active compounds read low 0.218 | S. cerevisiae deletion strains, locus YNL322C, strain KRE1, active compounds read low 0.836 | S. cerevisiae deletion strains, locus YNR049C, strain mso1, active compounds read low 0.677 | S. cerevisiae deletion strains, locus YNR052C, strain pop2, active compounds read low 0.801 | S. cerevisiae deletion strains, locus YOL006C, strain TOP1, active compounds read low 0.349 | S. cerevisiae deletion strains, locus YOL147C, strain pex11, active compounds read low 0.882 | S. cerevisiae deletion strains, locus YOR001W, strain rrp6, active compounds read low 0.442 | S. cerevisiae deletion strains, locus YOR061W, strain CKA2, active compounds read low 0.865 | S. cerevisiae deletion strains, locus YOR069W, strain VPS5, active compounds read low 0.915 | S. cerevisiae deletion strains, locus YOR070C, strain gyp1, active compounds read low 0.557 | S. cerevisiae deletion strains, locus YOR080W, strain dia2, active compounds read low 0.409 | S. cerevisiae deletion strains, locus YOR083W, strain WHI5, active compounds read low 0.452 | S. cerevisiae deletion strains, locus YOR106W, strain vam3, active compounds read low 0.38 | S. cerevisiae deletion strains, locus YOR136W, strain idh2, active compounds read low 0.91 | S. cerevisiae deletion strains, locus YOR144C, strain elg1, active compounds read low 0.858 | S. cerevisiae deletion strains, locus YOR184W, strain ser1, active compounds read low 0.664 | S. cerevisiae deletion strains, locus YOR231W, strain MKK1, active compounds read low 0.822 | S. cerevisiae deletion strains, locus YOR265W, strain rbl2, active compounds read low 0.599 | S. cerevisiae deletion strains, locus YOR270C, strain vph1, active compounds read low 0.353 | S. cerevisiae deletion strains, locus YOR290C, strain snf2, active compounds read low 0.447 | S. cerevisiae deletion strains, locus YPL051W, strain arl3, active compounds read low 0.597 | S. cerevisiae deletion strains, locus YPL055C, strain LGE1, active compounds read low 0.678 | S. cerevisiae deletion strains, locus YPL078C, strain atp4, active compounds read low 0.465 | S. cerevisiae deletion strains, locus YPL106C, strain sse1, active compounds read low 0.695 | S. cerevisiae deletion strains, locus YPL240C, strain hsp82, active compounds read low 0.685 | S. cerevisiae deletion strains, locus YPL241C, strain CIN2, active compounds read low 0.88 | S. cerevisiae deletion strains, locus YPR119W, strain clb2, active compounds read low 0.92 | S. cerevisiae deletion strains, locus YPR163C, strain tif3, active compounds read low 0.883 | S. cerevisiae deletion strains, locus YPR167C, strain met16, active compounds read low 0.865 | S. cerevisiae deletion strains, strain wtn01, active compounds read low 0.793 | S. cerevisiae strains, strain wild type, active compounds read low 0.831
